# Experimental data: PubChem BioAssay
# Active and inactive are the calls of the source.
# Assays:
# [1] = system: PRMT1 (protein arginine N-methyltransferase 1); assay: PRMT1 binders on small-molecule microarrays, primary screen, biochemical, small-molecule microarray, 635 nm fluorescence (AID 1088); conditions: small-molecule microarray binding, higher = more signal;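 note: binding of Prmt1 protein to compounds spotted on small-molecule microarray slides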
# [2] = yeast growth modulation, basal conditions, primary screen, YJM789 clinical isolate, OD600, 24 h (AID 1089);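 note: growth of clinical yeast isolate S. cerevisiae YJM 789 seeded 1000 cells per well; test concentration not given here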; conditions: S. cerevisiae YJM789 growth, higher = more signal, called active from +8 up or from −8 down
# [3] = fission yeast growth modulation, primary screen, strain 972, OD600, 24 h, no modulator (AID 1090);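 note: basal condition with compound alone and no growth modifier present; test concentration not given here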; conditions: S. pombe 972 growth, higher = more signal, called active from +8 up or from −8 down
# [4] = S. cerevisiae growth modulation with rapamycin, primary screen, strain BY4716, OD600, 96 h (AID 1091); conditions: higher = more signal, called active from +8 up or from −8 down; note: test concentration not given here
# [5] = target: Torsin-1A-interacting protein 2 (Homo sapiens) (UniProt Q8NFQ8); assay: LULL1 binders on small-molecule microarray, primary screen, cell lysate, human LULL1 lysate, 635/667 nm fluorescence (AID 1092); conditions: hLULL1 lysate binding, 635 nm fluorescence, higher = more signal;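 note: probe is lysate of COS7 cells overexpressing human LULL1; score merges per-feature 667 nm fluorescence with signal-to-noise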
# Chain of Torsin-1A-interacting protein 2 (Homo sapiens) (Q8NFQ8 whole entry, looked up): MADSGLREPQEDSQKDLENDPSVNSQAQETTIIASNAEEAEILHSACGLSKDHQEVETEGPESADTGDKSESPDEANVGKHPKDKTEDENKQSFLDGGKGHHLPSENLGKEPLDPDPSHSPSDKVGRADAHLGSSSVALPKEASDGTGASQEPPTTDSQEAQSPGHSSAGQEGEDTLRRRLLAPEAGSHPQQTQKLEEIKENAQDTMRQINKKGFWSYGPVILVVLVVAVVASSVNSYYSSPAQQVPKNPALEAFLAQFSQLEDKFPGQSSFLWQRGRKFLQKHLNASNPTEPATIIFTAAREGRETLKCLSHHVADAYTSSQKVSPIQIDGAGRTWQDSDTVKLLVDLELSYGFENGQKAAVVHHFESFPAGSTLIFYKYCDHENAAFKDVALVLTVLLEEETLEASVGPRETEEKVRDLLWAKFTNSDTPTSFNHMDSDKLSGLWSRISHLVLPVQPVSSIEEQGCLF
# [6] = E. coli growth modulation, two-sided OD650, primary screen, E. coli filamentation project, strain DRC41, 24 h (AID 1093); conditions: OD650, 24 h, higher = more signal, called active from +8 up or from −8 down;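 note: MC1000 strain lacking acrAB efflux and sulA so SOS filamentation is blocked; test concentration not given here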
# [7] = small-molecule microarray binders of probe aLefty2, primary screen, biochemical, biotinylated probe, 635/667 nm fluorescence (AID 1094); conditions: higher = more signal;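 note: score merges spot fluorescence near 667 nm with spot signal-to-noise ratio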
# [8] = system: Noggin (protein binding on small-molecule microarray); assay: Noggin binders on small-molecule microarray, primary screen, biochemical, 635/667 nm fluorescence (AID 1095); conditions: 635 nm fluorescence, higher = more signal;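 note: score merges 667 nm feature fluorescence with signal to noise over triplicate slides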
# [9] = target: Neurogenic locus notch homolog protein 3 (Homo sapiens) (UniProt Q9UM47); assay: NOTCH3 binders on small-molecule microarray, primary screen, biochemical, 635/667 nm fluorescence (AID 1096); conditions: NOTCH3 binding, 635 nm fluorescence, higher = more signal
# Chain of Neurogenic locus notch homolog protein 3 (Homo sapiens) (Q9UM47 whole entry, looked up): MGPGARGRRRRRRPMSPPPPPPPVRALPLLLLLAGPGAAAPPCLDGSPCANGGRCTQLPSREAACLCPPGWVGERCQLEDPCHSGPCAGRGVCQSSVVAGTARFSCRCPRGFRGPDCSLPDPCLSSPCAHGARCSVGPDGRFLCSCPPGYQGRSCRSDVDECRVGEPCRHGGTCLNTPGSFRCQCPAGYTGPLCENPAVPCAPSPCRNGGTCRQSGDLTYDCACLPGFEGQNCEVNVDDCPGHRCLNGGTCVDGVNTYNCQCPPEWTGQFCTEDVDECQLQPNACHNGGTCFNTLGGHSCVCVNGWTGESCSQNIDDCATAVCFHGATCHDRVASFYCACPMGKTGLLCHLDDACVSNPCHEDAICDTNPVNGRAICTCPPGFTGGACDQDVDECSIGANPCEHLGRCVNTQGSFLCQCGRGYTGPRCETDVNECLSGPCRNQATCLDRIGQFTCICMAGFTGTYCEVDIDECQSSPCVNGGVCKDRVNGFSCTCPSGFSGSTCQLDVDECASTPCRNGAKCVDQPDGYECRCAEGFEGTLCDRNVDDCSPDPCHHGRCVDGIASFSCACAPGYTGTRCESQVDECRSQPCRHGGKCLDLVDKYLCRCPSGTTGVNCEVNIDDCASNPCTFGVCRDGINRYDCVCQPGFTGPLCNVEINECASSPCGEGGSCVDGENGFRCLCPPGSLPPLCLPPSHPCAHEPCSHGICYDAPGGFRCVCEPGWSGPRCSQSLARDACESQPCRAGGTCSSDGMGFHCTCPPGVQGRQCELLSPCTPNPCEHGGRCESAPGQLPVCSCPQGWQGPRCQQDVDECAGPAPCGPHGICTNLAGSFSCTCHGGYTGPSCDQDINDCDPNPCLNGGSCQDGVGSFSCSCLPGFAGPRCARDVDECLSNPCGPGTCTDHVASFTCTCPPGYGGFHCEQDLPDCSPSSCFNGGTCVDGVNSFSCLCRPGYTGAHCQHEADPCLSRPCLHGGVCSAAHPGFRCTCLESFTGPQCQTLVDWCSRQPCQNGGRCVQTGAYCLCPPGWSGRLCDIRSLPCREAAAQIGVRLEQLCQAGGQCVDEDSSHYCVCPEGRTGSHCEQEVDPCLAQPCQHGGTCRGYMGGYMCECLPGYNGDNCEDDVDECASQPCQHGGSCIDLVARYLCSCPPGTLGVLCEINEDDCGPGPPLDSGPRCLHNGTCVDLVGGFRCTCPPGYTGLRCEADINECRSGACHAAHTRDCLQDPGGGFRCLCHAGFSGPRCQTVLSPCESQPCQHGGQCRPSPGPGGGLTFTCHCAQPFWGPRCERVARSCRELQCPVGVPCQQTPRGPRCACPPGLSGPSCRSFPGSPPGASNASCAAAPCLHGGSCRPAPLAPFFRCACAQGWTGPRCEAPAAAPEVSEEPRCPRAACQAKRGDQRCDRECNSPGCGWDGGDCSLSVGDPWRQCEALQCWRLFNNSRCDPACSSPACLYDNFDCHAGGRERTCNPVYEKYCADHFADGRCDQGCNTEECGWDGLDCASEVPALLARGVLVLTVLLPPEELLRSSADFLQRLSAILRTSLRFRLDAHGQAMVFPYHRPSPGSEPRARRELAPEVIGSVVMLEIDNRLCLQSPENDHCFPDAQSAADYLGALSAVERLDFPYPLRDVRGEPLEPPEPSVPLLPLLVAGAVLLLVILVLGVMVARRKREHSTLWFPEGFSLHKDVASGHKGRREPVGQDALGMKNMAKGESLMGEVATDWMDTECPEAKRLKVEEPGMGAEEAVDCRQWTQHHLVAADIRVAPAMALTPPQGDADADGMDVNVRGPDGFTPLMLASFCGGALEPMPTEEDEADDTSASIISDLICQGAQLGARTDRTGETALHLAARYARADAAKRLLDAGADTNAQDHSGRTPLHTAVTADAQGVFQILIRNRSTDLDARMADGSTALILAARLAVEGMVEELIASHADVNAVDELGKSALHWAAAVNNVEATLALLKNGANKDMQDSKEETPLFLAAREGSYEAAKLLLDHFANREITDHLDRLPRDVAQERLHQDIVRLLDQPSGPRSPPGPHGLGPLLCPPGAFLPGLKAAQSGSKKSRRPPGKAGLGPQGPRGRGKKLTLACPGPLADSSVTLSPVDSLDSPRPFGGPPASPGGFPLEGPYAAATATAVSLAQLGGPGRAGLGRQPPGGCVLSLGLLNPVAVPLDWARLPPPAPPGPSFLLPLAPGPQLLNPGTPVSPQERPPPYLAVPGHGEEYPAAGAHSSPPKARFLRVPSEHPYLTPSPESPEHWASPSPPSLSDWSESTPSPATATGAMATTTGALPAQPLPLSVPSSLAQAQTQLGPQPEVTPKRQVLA
# [10] = small-molecule microarray binders of probe aEGFR, primary screen, biochemical, biotinylated probe, 635/667 nm fluorescence (AID 1097); conditions: higher = more signal;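 note: probe is a biotinylated anti-EGFR antibody binding compounds printed on slides; score combines fluorescence near 667 nm and signal to noise of each spot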
# [11] = system: Plasmodium falciparum Sir2 (PF13_0152, Sir2A); assay: pfSir2 binders on small-molecule microarrays, primary screen, biochemical, small-molecule microarray, 635 nm fluorescence (AID 1098); conditions: small-molecule microarray binding, fluorescence 635 nm; higher = more signal;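 note: score merges spot fluorescence intensity with its signal-to-noise ratio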
# [12] = small-molecule microarray binders of probe aDKK1, primary screen, biochemical, biotinylated probe, 635/667 nm fluorescence (AID 1099); conditions: higher = more signal;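 note: score merges 667nm spot fluorescence with signal to noise across triplicate slides; reference of the scale not given here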
# [13] = small-molecule microarray binders of probe aCHRDL2, primary screen, biochemical, biotinylated probe, 635/667 nm fluorescence (AID 1100); conditions: higher = more signal
# [14] = splicing luciferase reporter signal modulators, primary screen, spliceosome inhibition project, cell-based, HEK293, splice +/- reporter (AID 1101); conditions: luminescence, 24 h, higher = more signal, called active from +8 up or from −8 down;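 note: HEK293 cells carrying a splicing-competent luciferase reporter gene; test concentration not given here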
# [15] = target: Fibroblast growth factor 10 (Homo sapiens) (UniProt O15520); assay: FGF10 binders on small-molecule microarrays, primary screen, biochemical, small-molecule microarray, 635 nm fluorescence (AID 1102); conditions: FGF10 binding, fluorescence 635 nm, higher = more signal
# Chain of Fibroblast growth factor 10 (Homo sapiens) (O15520 whole entry, looked up): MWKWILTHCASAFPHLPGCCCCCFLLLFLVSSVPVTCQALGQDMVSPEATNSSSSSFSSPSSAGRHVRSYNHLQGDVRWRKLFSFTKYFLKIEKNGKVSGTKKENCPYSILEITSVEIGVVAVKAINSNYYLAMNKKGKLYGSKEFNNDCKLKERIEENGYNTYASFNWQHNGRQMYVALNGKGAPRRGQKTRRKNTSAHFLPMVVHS
# [16] = system: glycogen synthase kinase-3 (GSK3A per assay name; protocol says GSK3B); assay: GSK3 binders on small-molecule microarrays, primary screen, biochemical, small-molecule microarray, 635 nm fluorescence, GSK3A (AID 1103); conditions: small-molecule microarray binding, fluorescence 635 nm; higher = more signal; note: the record names both GSK3A and GSK3B
# [17] = target: Epidermal growth factor receptor (Homo sapiens) (UniProt P00533); assay: EGFR binders on small-molecule microarrays, primary screen, biochemical, small-molecule microarray, 635 nm fluorescence (AID 1104); conditions: EGFR binding, higher = more signal;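 note: score merges 667 nm emission intensity with spot signal to noise over triplicate slides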
# Chain of Epidermal growth factor receptor (Homo sapiens) (P00533 whole entry, looked up): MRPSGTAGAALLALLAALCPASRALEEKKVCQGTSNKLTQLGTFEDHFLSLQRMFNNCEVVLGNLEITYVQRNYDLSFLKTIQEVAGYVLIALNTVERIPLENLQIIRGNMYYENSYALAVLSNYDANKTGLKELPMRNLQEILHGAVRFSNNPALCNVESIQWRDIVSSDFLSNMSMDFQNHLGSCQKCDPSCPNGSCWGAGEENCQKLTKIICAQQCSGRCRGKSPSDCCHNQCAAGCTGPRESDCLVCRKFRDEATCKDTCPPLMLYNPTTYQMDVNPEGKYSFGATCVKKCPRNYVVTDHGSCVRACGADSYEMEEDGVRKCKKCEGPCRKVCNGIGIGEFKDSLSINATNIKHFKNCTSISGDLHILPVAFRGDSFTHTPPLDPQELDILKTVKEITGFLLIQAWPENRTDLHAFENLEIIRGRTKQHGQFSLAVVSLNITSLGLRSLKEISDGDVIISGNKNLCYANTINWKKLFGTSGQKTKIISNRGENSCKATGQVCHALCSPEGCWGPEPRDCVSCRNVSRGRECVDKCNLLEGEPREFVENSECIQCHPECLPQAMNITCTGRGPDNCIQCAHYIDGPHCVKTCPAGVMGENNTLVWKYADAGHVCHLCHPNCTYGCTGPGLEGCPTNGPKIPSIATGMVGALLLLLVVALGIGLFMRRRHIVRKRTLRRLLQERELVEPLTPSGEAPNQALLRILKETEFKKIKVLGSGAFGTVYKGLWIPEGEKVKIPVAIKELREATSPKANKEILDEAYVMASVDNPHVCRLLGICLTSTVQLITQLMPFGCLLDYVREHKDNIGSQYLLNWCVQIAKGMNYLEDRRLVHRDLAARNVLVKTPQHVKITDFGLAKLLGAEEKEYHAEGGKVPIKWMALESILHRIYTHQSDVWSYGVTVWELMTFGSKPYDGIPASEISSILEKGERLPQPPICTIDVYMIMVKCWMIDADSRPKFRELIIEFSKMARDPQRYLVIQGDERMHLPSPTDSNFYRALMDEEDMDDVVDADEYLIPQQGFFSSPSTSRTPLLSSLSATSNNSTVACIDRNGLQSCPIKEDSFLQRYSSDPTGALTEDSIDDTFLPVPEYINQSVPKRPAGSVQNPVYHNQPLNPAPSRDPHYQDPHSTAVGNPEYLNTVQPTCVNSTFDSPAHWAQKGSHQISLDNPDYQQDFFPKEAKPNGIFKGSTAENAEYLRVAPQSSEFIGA
# [18] = target: Follistatin-related protein 3 (Homo sapiens) (UniProt O95633); assay: FSTL3 binders on small-molecule microarrays, primary screen, biochemical, small-molecule microarray, 635 nm fluorescence (AID 1105); conditions: FSTL3 binding, higher = more signal;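 note: score merges emission near 667 nm and signal to noise per printed spot across three slides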
# Chain of Follistatin-related protein 3 (Homo sapiens) (O95633 whole entry, looked up): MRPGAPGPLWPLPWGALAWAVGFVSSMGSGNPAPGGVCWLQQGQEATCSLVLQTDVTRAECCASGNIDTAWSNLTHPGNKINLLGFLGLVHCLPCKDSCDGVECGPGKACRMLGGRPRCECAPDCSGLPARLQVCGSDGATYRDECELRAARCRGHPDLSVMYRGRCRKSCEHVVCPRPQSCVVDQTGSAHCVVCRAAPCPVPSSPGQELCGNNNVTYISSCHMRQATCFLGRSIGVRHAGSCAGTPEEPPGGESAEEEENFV
# [19] = target: Dickkopf-related protein 1 (Homo sapiens) (UniProt O94907); assay: DKK1 binders on small-molecule microarrays, primary screen, biochemical, small-molecule microarray, 635 nm fluorescence scan (AID 1106); conditions: DKK1 binding, higher = more signal;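 note: score merges emission near 667 nm with signal to noise over three replicate slides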
# Chain of Dickkopf-related protein 1 (Homo sapiens) (O94907 whole entry, looked up): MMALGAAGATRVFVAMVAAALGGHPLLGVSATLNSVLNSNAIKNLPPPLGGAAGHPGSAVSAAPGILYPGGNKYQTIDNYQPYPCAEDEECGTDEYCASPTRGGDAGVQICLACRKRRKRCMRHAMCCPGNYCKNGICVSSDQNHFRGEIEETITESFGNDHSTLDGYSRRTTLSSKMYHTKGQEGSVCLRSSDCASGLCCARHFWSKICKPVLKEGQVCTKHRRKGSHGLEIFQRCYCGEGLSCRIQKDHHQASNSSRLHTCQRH
# [20] = system: Inhibin beta A chain (activin A); assay: INHBA (activin A) binders on microarrays, primary screen, biochemical, small-molecule microarray, 635 nm fluorescence scan (AID 1107); conditions: small-molecule microarray binding, higher = more signal;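 note: mouse activin A protein probed at 4.33 µg/mL on printed slides; score merges bound-protein fluorescence near 667 nm with spot signal-to-noise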
Compound,composite z-score [1],z-score [2],z-score [3],z-score [4],composite z-score [5],z-score [6],composite z-score [7],composite z-score [8],composite z-score [9],composite z-score [10],composite z-score [11],composite z-score [12],composite z-score [13],z-score [14],composite z-score [15],composite z-score [16],composite z-score [17],composite z-score [18],composite z-score [19],composite z-score [20]
CC(C)CON=C1[C@H]2CCn3c(=O)n(-c4ccccc4)c(=O)n3[C@H]2[C@H](O)[C@@H]2O[C@H]12,-0.317,-0.476 (inactive),0.0606 (inactive),-0.369 (inactive),-0.381,0.343 (inactive),-0.149,0.302,0.837,-0.228,0.734,-0.217,-0.481,-0.271 (inactive),0.229,0.298,0.481,0.532,1.2,-0.0603
CC(CCN1CCc2nc(-c3ccccc3)c(-c3ccccc3)cc2C1)=NOC[C@@H](C)[C@H](OCc1ccccc1)C(C)C,-0.299,-0.511 (inactive),-1.17 (inactive),-3.43 (inactive),0.628,-0.518 (inactive),-0.195,-0.179,-2.07,-0.25,1.42,-0.215,0.213,-0.0457 (inactive),-1.3,-1.52,-1.15,-1.76,-1.21,0.166
O=C1O[C@@H](c2ccccc2)[C@@H](c2ccccc2)N2[C@@H](c3ccc(OCCO)cc3)[C@]3(C(=O)Nc4ccccc43)[C@@H](C(=O)N3CCN(c4ncccn4)CC3)[C@H]12,1.53,1.94 (inactive),1.4 (inactive),4.77 (inactive),2.97,0.856 (inactive),1.04,0.952,1.1,0.0679,1.4,0.556,-0.0223,-0.0125 (inactive),0.69,1.22,0.774,1.23,0.886,0.38
CCCC[C@H]1OB(O)C[C@H]2C1=C(C)C[C@H]1C(=O)N(C)C(=O)[C@H]12,0.95,-0.334 (inactive),-0.698 (inactive),-0.762 (inactive),1.2,-0.889 (inactive),-0.166,0.622,0.959,-0.12,0.0529,-0.0166,-0.372,0.238 (inactive),0.944,0.774,0.259,1.27,0.558,0.131
COc1ccc(COC(=O)NN=C2C[C@@H](O)[C@@H](O)[C@@H]3[C@@H]4C(=O)N(c5ccc(F)cc5F)C(=O)[C@@H]4CC[C@@H]23)cc1,-1.42,0.935 (inactive),-0.423 (inactive),0.0088 (inactive),-0.524,0.488 (inactive),0.0215,-0.0901,0.14,-0.117,0.911,0.262,1.18,0.3 (inactive),-0.665,-1.53,-0.076,-0.267,-0.69,0.532
CC(C)CON=C1C[C@@H](O)[C@@H](O)[C@@H]2[C@@H]3C(=O)N(Cc4ccccc4)C(=O)[C@@H]3CC[C@@H]12,0.517,-0.443 (inactive),-0.264 (inactive),-0.682 (inactive),0.434,0.354 (inactive),-0.099,0.484,0.59,-0.0679,-0.511,-0.278,-0.737,-0.28 (inactive),0.5,0.649,0.571,0.617,0.836,-0.269
CC(CCN1CCc2nc(-c3ccccc3)c(-c3ccccc3)cc2C1)=NOC(C)CN1CCCCc2nc(C)c(C)cc21 (stereo not given),0.948,-1.03 (inactive),-3.01 (inactive),-3.08 (inactive),1.53,0.74 (inactive),-0.0813,0.454,0.905,-0.0565,0.646,-0.0421,0.318,-0.0114 (inactive),0.593,0.746,0.964,0.609,0.77,1.15
CO[C@@H]1COC(=O)CC=C[C@@H](C)COC(=O)[C@H](COCc2ccccc2)NC(=O)CC=C[C@H]1C,0.943,0.847 (inactive),-0.584 (inactive),0.736 (inactive),-0.914,0.154 (inactive),-0.183,1.71,-0.551,-0.0899,1.49,-0.526,-1.31,-0.912 (inactive),0.285,0.19,0.912,1.23,1.64,1.63
COCCCNC(=O)[C@]1(Cc2ccccc2)N=C(c2ccc(OCCCO)cc2)O[C@@H]1c1ccccc1,1.44,-1 (inactive),-1.32 (inactive),-1.41 (inactive),3.61,-0.806 (inactive),0.0814,0.468,0.129,-0.0594,1.73,-0.0501,0.755,0.0778 (inactive),1.16,0.618,-0.578,-0.351,-0.894,0.455
COC(=O)[C@@H]1CC[C@H](C)[C@@H](c2ccc(C)cc2)N1C(=O)c1ccc(C=NOC[C@@H](O)COCc2ccco2)cc1,-2.07,-1.45 (inactive),0.165 (inactive),-0.71 (inactive),-1.69,1.47 (inactive),0.0179,-1.01,-3.12,-0.0868,-0.525,-0.456,0.675,-0.0402 (inactive),-1.43,-1.79,-1.3,-2.16,-0.5,1.87
CCc1cc2c(nc1CC)CCN(CCC(C)=NO[C@@H](C)c1cc(-c3c(C)cc(C)cc3C)no1)C2,0.608,-0.889 (inactive),-6.86 (inactive),-1.26 (inactive),0.468,-0.0254 (inactive),-0.0765,0.343,-1.5,-0.172,0.856,-0.227,-0.286,-0.596 (inactive),-0.328,-0.562,-0.408,-0.473,-0.107,0.711
